# Out of some 310,000 compounds screened, about 14,000 (4.5%) showed an effect of 50% or more. The effect is printed as a negative number. The sample holds strong results, similar compounds and a random draw of the others, so the mix is not that of the screen.
# Target: human ether-à-go-go-related gene (hERG) potassium channel (human, UniProt Q12809)
# Experiment: primary screen, population patch clamp on CHO cells stably expressing hERG; higher = less effect of the substance
# 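Further: peak tail current of the secondary pulse compared with the same well before compound.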
# Chain of human ether-à-go-go-related gene (hERG) potassium channel (Q12809 whole entry, looked up): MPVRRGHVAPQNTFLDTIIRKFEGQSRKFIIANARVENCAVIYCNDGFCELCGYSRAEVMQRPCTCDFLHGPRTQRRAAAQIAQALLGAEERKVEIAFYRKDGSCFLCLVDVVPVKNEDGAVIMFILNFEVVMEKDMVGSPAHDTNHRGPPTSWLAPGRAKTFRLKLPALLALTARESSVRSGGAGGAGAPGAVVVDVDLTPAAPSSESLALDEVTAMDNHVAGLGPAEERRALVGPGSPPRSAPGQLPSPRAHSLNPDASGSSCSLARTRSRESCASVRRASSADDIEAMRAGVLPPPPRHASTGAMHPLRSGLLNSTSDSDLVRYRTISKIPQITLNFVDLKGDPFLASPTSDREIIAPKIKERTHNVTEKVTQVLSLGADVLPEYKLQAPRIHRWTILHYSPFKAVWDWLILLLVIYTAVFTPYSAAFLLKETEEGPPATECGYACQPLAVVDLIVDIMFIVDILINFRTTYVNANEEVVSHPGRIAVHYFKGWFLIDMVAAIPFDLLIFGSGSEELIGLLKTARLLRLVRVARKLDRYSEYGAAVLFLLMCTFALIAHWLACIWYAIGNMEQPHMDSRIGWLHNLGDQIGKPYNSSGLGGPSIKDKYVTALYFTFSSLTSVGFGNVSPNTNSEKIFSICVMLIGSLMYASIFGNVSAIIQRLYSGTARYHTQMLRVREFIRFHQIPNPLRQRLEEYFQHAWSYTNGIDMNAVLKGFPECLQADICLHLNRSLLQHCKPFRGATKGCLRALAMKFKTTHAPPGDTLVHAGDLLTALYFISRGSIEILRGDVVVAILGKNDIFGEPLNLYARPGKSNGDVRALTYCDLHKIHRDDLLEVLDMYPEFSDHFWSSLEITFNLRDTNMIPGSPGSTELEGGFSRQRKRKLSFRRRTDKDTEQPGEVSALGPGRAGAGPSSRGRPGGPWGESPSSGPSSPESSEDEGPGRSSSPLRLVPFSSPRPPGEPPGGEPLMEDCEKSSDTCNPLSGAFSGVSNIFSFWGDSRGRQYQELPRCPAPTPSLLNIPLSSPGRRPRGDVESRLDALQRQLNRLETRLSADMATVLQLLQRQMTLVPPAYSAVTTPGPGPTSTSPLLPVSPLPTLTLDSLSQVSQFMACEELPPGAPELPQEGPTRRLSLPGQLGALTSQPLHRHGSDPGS
row,SMILES,"hERG current change (%, negative = inhibition) at 10uM [%]"
1,COCCn1c(CN(Cc2ccccc2)Cc2ccccc2)nc2c1c(=O)n(C)c(=O)n2C,-62.8
2,CCOC(=O)c1c(C)noc1CP(=O)(c1ccccc1)c1ccccc1,-6.61
3,COc1ccccc1N(C(=O)c1snc(C(N)=O)c1N)C(C(=O)NC1CCCC1)c1ccco1 (stereo not drawn),-35.4
4,C=CCOc1ccc(Br)cc1CNCCCN1CCOCC1.Cl,-27.7
5,CCCCN(CC)S(=O)(=O)c1ccc2c(c1)CCCN2C(C)=O,-43.3
6,CC(=O)c1nc2ccccc2n1S(=O)(=O)c1ccc(C)cc1,17.3
7,COC(=O)c1ccccc1NC(=O)c1cnn2cccnc12,13
8,O=c1c2ccccc2nc(/C=C/c2ccccc2)n1CCCO,-8.23
9,COc1cccc(C(=O)NNC(=O)c2ccccc2-n2cccc2)c1,34.4
10,N#Cc1c(Oc2ccc3ccccc3c2)sc(C(=O)c2ccccc2)c1N,11.1
11,CN1CCCN(C(=O)/C=C/c2ccc(Cl)cc2Cl)CC1.Cl,-67
12,COCCn1c(SCC(=O)N2CCCCC2)nc2ccccc2c1=O,-49.3
13,O=C(CN1CCN(S(=O)(=O)c2ccc(Cl)c(Cl)c2)CC1)N1CCCCC1,-53.5
14,COCCn1c(SCC(=O)N2CCCCC2)nc2c(c1=O)SC(C)C2 (stereo not drawn),9.29
15,Cc1ccn2cc(CSc3ccccc3N)nc2c1,-29.1
16,CC(O)c1ccc2c(c1)OCCOCCN(C)CCOCCO2 (stereo not drawn),-1.64
17,O=C(CCC(=O)c1ccc(F)cc1)Nc1ccccc1Cl,1.71
18,O=c1c2[nH]c3ccccc3c2ncn1CCN1CCCCC1,-45.6
19,CCCOc1ccc(N2C(=O)CC(NCC(=O)OCC)C2=O)cc1 (stereo not drawn),8.44

row,SMILES,"hERG current change (%, negative = inhibition) at 10uM [%]"
1,O=[N+]([O-])c1cc(S(=O)(=O)NCCc2ccccn2)ccc1Cl,-21.8
2,CN(C)c1ccc(C(CNC(=O)c2ccccc2F)c2c[nH]c3ccccc23)cc1 (stereo not drawn),-8.6
3,Cc1ccc(CN2CCC(CNC(=O)Nc3ccccc3F)CC2)cc1,-69.7
4,COc1ccc(CNc2nc3nc(C)c(Cl)c(C)n3n2)cc1OC,-7.54
5,O=C(O)C(F)(F)F.O=C1C(Cc2ccccc2)Nc2ncnc(N3CCN(c4ccccc4)CC3)c2N1Cc1ccc(Cl)cc1 (stereo not drawn),0.92
6,COc1ccc(-n2ccnc2SCC(=O)NCc2ccc3c(c2)OCO3)cc1,-7.81
7,CCCNC(=O)C(Cc1cccc(C#N)c1)NC(=O)c1cccc([N+](=O)[O-])c1 (stereo not drawn),-10.2
8,CC1=C(C(N)=O)C(c2ccccc2F)n2nc(CCCO)nc2N1 (stereo not drawn),20.3
9,COc1ccc(/C=N/Nc2nnc(Cc3ccccc3)c(=O)[nH]2)cc1,-15.1
10,O=C(COC(=O)c1cccc(O)c1)NC(=O)Cc1ccccc1,3.25
11,Cc1ccc(CNC(=O)C2CCCN(c3nc4ccccc4o3)C2)cc1 (stereo not drawn),-1.06
12,CN1C(C(=O)NCc2ccccc2)CC2Cn3c(nc4cc5ccccc5cc43)C21 (stereo not drawn),-67.9
13,OCCC1CN(CC(c2ccccc2)c2ccccc2)CCN1C1CCCC1 (stereo not drawn),-71.2
14,Cc1ccc(S(=O)(=O)/C(C#N)=C/c2c(N3CCC(C(N)=O)CC3)nc3ccccn3c2=O)cc1,-55.3
15,COc1cc2c(cc1OC)C1(CCCC1)CNC2c1ccc([N+](=O)[O-])cc1.Cl (stereo not drawn),-50
16,COc1ccc(C(=O)NC(=S)Nc2ccc3[nH]c(=O)[nH]c3c2)cc1,15.5
17,COc1ccc(/C=C/C(=O)Oc2cccc(/C=N/NC(=O)COc3c(C)cccc3C)c2)cc1,11.8
18,Cc1ccc2[nH]c3c(=O)n(CCCN4CCN(C)CC4)cnc3c2c1,-37
19,O=C(c1ccccc1)N1CCN(c2ncccn2)CC1,17.6

row,SMILES,"hERG current change (%, negative = inhibition) at 10uM [%]"
1,O=C(c1ccc(Cl)cc1)C(CN1CCCC1)c1ccccc1 (stereo not drawn),-10.3
2,O=C(COC(=O)CNC(=O)c1ccco1)Nc1ccccc1OC(F)F,11.6
3,COc1ccc(COC(=O)C2=C(C)NC(=O)NC2c2cccc(OC)c2OC)cc1 (stereo not drawn),5.25
4,Cc1nc(-c2cccc(S(=O)(=O)N3CCOCC3)c2)cs1,-2.11
5,COC(=O)c1[nH]c2ccccc2c1NC(=O)C(C)N1CC(C)OC(C)C1 (stereo not drawn),5.31
6,CC(=O)NC1(C(F)(F)F)N=C2SCCN2C1=O (stereo not drawn),7.4
7,CC(C)(C)NC(=O)NCc1ccco1,8.48
8,Fc1ccc(/C=N/c2c(-c3ccc(F)cc3)nc3n2CCS3)cc1,-4.46
9,CN1CCCN(CC(O)COCc2cccs2)CC1 (stereo not drawn),-2.94
10,Cc1cccn2c(=O)c3cc(C#N)c(=O)n(-c4c(C)n(C)n(-c5ccccc5)c4=O)c3nc12,-7.5
11,O=C(CSc1nc(-c2ccccc2)c(-c2ccccc2)o1)NC1CCS(=O)(=O)C1 (stereo not drawn),-27.1
12,Cc1ccc(C(C(=O)NCc2ccco2)N(C(=O)CNC(=O)c2cccs2)c2ccc(C)cc2)cc1 (stereo not drawn),27.3
13,Cc1occc1C(=O)NNC(=O)c1nn(C)c(=O)c2ccccc12,8.46
14,O=C(CCNC(=O)c1ccccc1)OCN1C(=O)c2ccccc2C1=O,-5.38
15,COc1ccc(OC)c(CNC(=O)CCn2c(=O)c3cccn3c3ccc(F)cc32)c1,-62.2
16,CCN(CC)CCOC(=O)C(Cc1ccco1)Cc1cccc2ccccc12.O=C(O)C(=O)O (stereo not drawn),-76.8
17,O=c1c2sccc2nc(SCc2cc(=O)n3ccccc3n2)n1Cc1ccccn1,-22.3
18,O=C(Cc1ccc(S(=O)(=O)N2CCOCC2)s1)OCc1ccc(Cl)cc1,-20.1
19,C/C(=N\OCc1ccc(C#N)cc1)c1ccc(S(=O)(=O)N(C)C)cc1,-52.7
